Assay outcomes as filed in PubChem.
Only some compounds are listed: those with a hit (about 19% of all), similar ones and a draw of the others.
TDP1 cell CPT: growth inhibition of DT40 Tdp1-/-;hTDP1 cells with camptothecin (screen for TDP1 inhibitors); chicken DT40 Tdp1-/-;hTDP1 cells + 20 nM CPT, ATP luminescence, 48 h; Potency, µM (doses to about 46.2 µM), inactives show at the highest dose activity change, negative = growth inhibition, actives largely listed as inhibitors; 420,000 compounds, 12% hits; also: nearly all actives have a fitted effect of over 55% in size
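Cell growth measured by CellTiter-Glo luminescence after a minimum 48 h, 37 C compound exposure with 20 nM CPT in Tdp1-knockout DT40 cells stably expressing hTDP1, seeded 400/well; qHTS titration format.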
KB-V1 cytotox: KB-V1 MDR subline cytotoxicity. KB-V1 MDR cells viability, CellTiter-Glo, 72 h. Potency, µM (highest dose often 46.1 µM), usual class: cytotoxic. 400,000 compounds, 3.4% hits. AID 1347076; also: nearly all actives have a fitted effect of over 60% in size
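Cytotoxicity via CellTiter-Glo luminescence after 72 h compound exposure at 37 degrees C. Cells: drug-selected KB-V1 line, DMEM phenol-red free plus 10% FBS. Compounds tested at multiple concentrations; normalized data fitted to concentration-effect curves.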
HT1080 IDH1KD tx: HT-1080 IDH1 knockdown cell toxicity (counter line); HT-1080 IDH1 knockdown viability, ATP luminescence, 48 h; Potency, µM (doses to about 46.1 µM), inactives show at the top dose activity, negative = toxicity, hits mostly cytotoxic; 360,000 compounds, 2% hits;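 also: 0% = DMSO wells and -100% = cell-free medium wells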
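Luminescent ATP read-out (CellTiter-Glo, 10 min at room temperature) after 48 h compound exposure at 37 °C gave viability of IDH1-knockdown HT-1080 cells. Activity was normalised to DMSO and cell-free wells, then fitted as concentration-response curves.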
HT1080-NT tox: kills 2HG-producing HT-1080-NT fibrosarcoma cells | AID 686970 | HT-1080-NT fibrosarcoma viability, CellTiter-Glo ATP luminescence, 48 h | Potency, µM (titrated, usually from 46.1 µM), without a hit: at the top dose activity, negative = less viability, usual class: cytotoxic | 360,000 compounds, 1.6% hits;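 also: NT is the 2HG producing partner of a matched IDH1 knockdown line; 0% = DMSO-treated cells and -100% = media-only wells without cells; nearly all actives have a fitted effect of over 55% in size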
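Read-out is CellTiter-Glo luminescence after 10 minutes at room temperature, following 48 hours' compound treatment of HT-1080-NT cells (750 cells/well, RPMI, 5% FBS, 37 degrees C).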
TDP1 cell noCPT: qHTS for Inhibitors of human tyrosyl-DNA phosphodiesterase 1 (TDP1): qHTS in cells in absence of CPT. Potency, µM (series often up to 46.2 µM), inactives show top-dose activity change, negative = growth inhibition, hits mostly inhibitors. DT40 Tdp1-/- hTDP1 cells, no CPT, ATP luminescence, 48 h. 420,000 compounds, 15% hits; also: nearly all actives have a fitted effect of over 55% in size
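No-CPT arm: Tdp1-/-;hTDP1 DT40 cells (400/well) plus compounds, incubated ≥48 hr at 37 °C. Readout CellTiter-Glo luminescence.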
KB-3-1 tox: KB-3-1 parental cell cytotoxicity; KB-3-1 viability, CellTiter-Glo ATP luminescence, 72 h; Potency, µM (doses to about 46.1 µM), most hits filed as cytotoxic; 400,000 compounds, 1.4% hits; also: nearly all actives have a fitted effect of over 60% in size
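KB-3-1 parental drug-naive adenocarcinoma cells in DMEM/10% FBS, incubated 72 h at 37 C with pin-transferred compounds across a concentration series. Viability by CellTiter-Glo luminescence; concentration-response curves fitted after normalization.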
Starred values were filed as active, the others as inactive; i = inactive; ? = inconclusive; / = no result given. Calls follow the shape of the dose curve; as a rule, active = well fitted curve in the direction sought with a large enough effect; inconclusive = small, poorly fitted or top-dose-only effect, or another doubt; inactive = no such curve, though single readings can be large; an effect the other way counts as inactive or inconclusive. Unless noted, % is scaled to controls: 0 for no effect and ±100 for the full control effect; potency is read from the fitted curve at half-maximal effect.

SMILES	TDP1 cell CPT	KB-V1 cytotox	HT1080 IDH1KD tx	HT1080-NT tox	TDP1 cell noCPT	KB-3-1 tox
CCN1CCCc2cc(CN(CCN3CCOCC3)C(=S)Nc3ccc(OC)cc3)ccc21	-17%	i	1%	0%	-15%	i
Cc1ccc2c(Cl)c(C(=O)N/N=C/c3cccn3C)sc2c1	8.2µM*	i	?	?	8.2µM*	i
N#Cc1c(F)cccc1NCCCn1ccnc1	-13%	i	-1%	16%	-13%	i
COc1ccc(OC)c(N(CC(=O)NCCSCc2ccco2)S(=O)(=O)c2ccc(OC)c(OC)c2)c1	13µM*	?	-4%	-8%	16µM*	i
Cc1ccccc1OCCCSc1nc2ccccc2[nH]1	?	12µM*	-24%	-19%	16µM*	?
CCN1CCN(c2nc(N)c([N+](=O)[O-])c(Nc3cccc(C)c3)n2)CC1	?	3.3µM*	4%	3%	?	?
O=C(COC(=O)Cc1c[nH]c2ccccc12)Nc1ccccc1C(F)(F)F	-19%	i	8%	0%	0%	i
OC(CNc1ccnc2cc(Cl)ccc12)CNC1CCCCC1 (stereo not given)	18µM*	?	21µM*	21µM*	16µM*	?
S=C(SSC(=S)N1CCOCC1)N1CCOCC1	0.046µM*	i	0.73µM*	1.2µM*	0.026µM*	i
COC(=O)N/N=C/c1ccc(OS(=O)(=O)c2ccc(C)cc2)c(OC)c1	-19%	i	-2%	1%	?	i
CC(=O)Nc1ccc(NC(=O)c2c(-c3ccccc3)noc2C)cc1	-8%	i	/	/	-26%	i
CC(C)NC(=O)c1cc(C(=O)c2cc(Cl)ccc2O)coc1=N	-20%	i	-10%	-3%	-2%	i
COC1=C(C(=O)O)N2C(=O)[C@@H](NC(=O)[C@H](N)C3=CCC=CC3)[C@H]2SC1	-19%	/	/	/	-20%	/
O=c1c(-c2nnc(SCc3ccc(Cl)cc3)o2)cccn1Cc1ccccc1	?	4.6µM*	?	?	-21%	i
CCOC(=O)c1c(C)[nH]c(C(=O)N(C)CC(=O)Nc2ccc(OC)cc2)c1C	?	i	7%	5%	22%	i
Cc1ccc(C)c(S(=O)(=O)N2CCN(CC(=O)Nc3sccc3C#N)CC2)c1	16µM*	?	-13%	-7%	18µM*	i
O=C(CSc1nc2c([nH]c3ccccc32)c(=O)n1-c1ccc(F)cc1)NCc1ccco1	?	i	-9%	7%	?	i
CC1=C(c2ccc(C)cc2)S(=O)(=O)N(Cc2ccc(C(=O)Nc3ccc(C)c(F)c3)cc2)C1=O	26µM*	i	/	/	?	i
C=CCn1c(N)c(C(=O)Nc2ccc(C)c(C)c2)c2nc3ccccc3nc21	-18%	i	-19%	-12%	?	i
COc1cc(-c2ccc3ncnc(NCCc4cnc[nH]4)c3c2)cc(OC)c1OC	/	i	/	/	/	i
O=C(c1cccs1)N1C[C@@H](n2cc(-c3ccc(F)cc3)nn2)[C@H](O)C[C@@H]1c1ccccc1	15µM*	i	-14%	15%	21µM*	i
CCC(Cn1nnc2ccccc2c1=O)NC(=O)Nc1ccc(C)cc1C (stereo not given)	4%	/	/	/	-14%	/
O=C1C2CCCCN2C(=O)N1CCCCN1CCN(c2ccccc2Oc2ccccc2)CC1 (stereo not given)	?	i	-22%	-10%	?	i
CCn1c2ccccc2c2cc(NC(C)=O)ccc21	15%	?	-4%	2%	1%	i
CCOc1ccccc1C1N=C(c2ccc(OC)cc2)CC(c2ccccc2O)N1 (stereo not given)	21µM*	i	?	?	16µM*	i
SMILES	TDP1 cell CPT	KB-V1 cytotox	HT1080 IDH1KD tx	HT1080-NT tox	TDP1 cell noCPT	KB-3-1 tox
NC(=O)c1cc(S(=O)(=O)Nc2ccc(OC(F)(F)F)cc2)cs1	?	?	3%	-1%	?	i
COc1ccc(-c2nnn(CC(=O)N(Cc3ccccc3Cl)C(C(=O)NCC3CCCO3)c3ccco3)n2)cc1OC (stereo not given)	?	?	-27%	-5%	?	i
O=C(NC1CCCCC1)c1ccc(Cn2c(SCc3ccc(F)cc3)nc3cccnc32)cc1	-9%	/	/	/	-10%	/
CC1CC(C)CN(CCCNC(=O)c2csc3c2CCCC3)C1 (stereo not given)	?	16µM*	-8%	-11%	?	i
C[C@@]12CCC[C@@](C)(C(=O)O)C1CC[C@@]13C[C@@H](NCc4ccccc4)[C@@](C)(CCC12)C3 (stereo not given in full)	?	i	11%	8%	21µM*	i
Cc1ccc(NCC(=O)c2ccc([N+](=O)[O-])cc2)cc1	?	i	-21%	10%	?	i
Cn1nnc2c[n+](CC(=O)c3ccc4ccccc4c3)cc(Br)c21	?	i	21µM*	?	15µM*	?
COc1cc(/C=N/NC(=O)c2cccc3ccccc23)ccc1OCC(N)=O	?	i	-1%	-8%	5.8µM*	i
O=P(Cc1cccc2ccccc12)(c1ccccc1)c1ccccc1	?	i	-8%	2%	21µM*	i
Cc1cc(C(=O)COC(=O)c2ccc([N+](=O)[O-])o2)c(C)n1CC1CCCO1 (stereo not given)	23µM*	i	-11%	0%	?	i
O=C(Nc1ccccc1)OC1CCC2CC1CCC2OC(=O)Nc1ccccc1 (stereo not given)	13µM*	?	?	?	12µM*	?
CC(=O)Nc1ccc(S(=O)(=O)N[C@@H](C)C(=O)OCC(=O)Nc2ccc3c(c2)OCCO3)cc1	7%	i	7%	-2%	7%	i
Cc1c(C(=O)NCc2ccc3c(c2)OCO3)sc(=O)n1Cc1ccc(S(=O)(=O)N(C)C)cc1	?	2.9µM*	?	-22%	16µM*	?
CCCCNCC(O)(c1ccc(Cl)cc1)c1ccc(Cl)cc1	15µM*	i	18µM*	?	23µM*	i
O=[N+]([O-])c1cc(C(F)(F)F)cc([N+](=O)[O-])c1NCCCNc1ccc([N+](=O)[O-])c2cccnc12	6%	10µM*	2%	-10%	-3%	i
O=C(CN1CCC(C(=O)c2ccc(Cl)cc2)CC1)Nc1ccc2c(c1)OCCO2	?	9.2µM*	?	?	?	?
CC(C)C(NC(=O)C12CC3CC(CC(C3)C1)C2)C(=O)N/N=C/C1=C(N2CCOCC2)C(=C\c2ccc([N+](=O)[O-])cc2)/CC1 (stereo not given)	-22%	?	5%	12%	-24%	i
